Records with an inconclusive call do not appear. Unmarked numbers belong to inactive results. Calls come from the whole dose curve; as a rule, active = well fitted inhibition curve with a large enough effect; inconclusive = small, poorly fitted or top-dose-only effect; inactive = flat fitted curve, though single readings scatter.

In the assay the target is Polyunsaturated fatty acid lipoxygenase ALOX12 (Homo sapiens) (UniProt P18054). Nature of the assay: Confirmation qHTS Assay for Inhibitors of 12-hLO (12-human lipoxygenase). The note with it: purified 12-hLO, xylenol orange absorbance; stronger effect = lower value. The text has this: Assay Provider: Holman, T.R., University of California, Santa Cruz Screening Center PI: Austin, Christopher P. Screening Center: NIH Chemical Genomics Center Human lipoxygenase 12hLO is a member of the closely related lipoxygenase family of enzymes which catalyze the site-specific oxidation of arachidonic acid to various hormone precursor molecules and as such is a candidate for drug development in a variety of disease areas, such as cancer and inflammation. Inhibition of 12hLO activity was screened by utilizing arachidonic acid as a substrate. The extent of hydroperoxide product formation was measured by a secondary chromogenic reaction in which xylenol orange (XO, Sigma-Aldrich, cat. number 39,818-7) reacts with the ferric ions produced from the reaction between the hydroperoxide and ferrous ions. The Fe(III)-XO complex is characterized with red-shifted absorbance at 560 nm. A purified preparation of human 12hLO was supplied by Professor Ted Holman, University of California, Santa Cruz. This assay includes some confirmation and follow-up compounds for related primary screening assay AID 1452.
Assay Protocol: Buffer: 25 mM Hepes pH 7.0, 0.01% Triton X-100. […] The absorbance at 405 and 573 nm were measured using ViewLux (Perkin-Elmer) High-throughput CCD imager and absorbance protocol settings. The 573-to-405 absorbance ratio was used to compute reaction progress.
(In general: Quantitative high-throughput screening tests each substance at several concentrations.)

Chain of Polyunsaturated fatty acid lipoxygenase ALOX12 (Homo sapiens) (P18054 whole entry, looked up): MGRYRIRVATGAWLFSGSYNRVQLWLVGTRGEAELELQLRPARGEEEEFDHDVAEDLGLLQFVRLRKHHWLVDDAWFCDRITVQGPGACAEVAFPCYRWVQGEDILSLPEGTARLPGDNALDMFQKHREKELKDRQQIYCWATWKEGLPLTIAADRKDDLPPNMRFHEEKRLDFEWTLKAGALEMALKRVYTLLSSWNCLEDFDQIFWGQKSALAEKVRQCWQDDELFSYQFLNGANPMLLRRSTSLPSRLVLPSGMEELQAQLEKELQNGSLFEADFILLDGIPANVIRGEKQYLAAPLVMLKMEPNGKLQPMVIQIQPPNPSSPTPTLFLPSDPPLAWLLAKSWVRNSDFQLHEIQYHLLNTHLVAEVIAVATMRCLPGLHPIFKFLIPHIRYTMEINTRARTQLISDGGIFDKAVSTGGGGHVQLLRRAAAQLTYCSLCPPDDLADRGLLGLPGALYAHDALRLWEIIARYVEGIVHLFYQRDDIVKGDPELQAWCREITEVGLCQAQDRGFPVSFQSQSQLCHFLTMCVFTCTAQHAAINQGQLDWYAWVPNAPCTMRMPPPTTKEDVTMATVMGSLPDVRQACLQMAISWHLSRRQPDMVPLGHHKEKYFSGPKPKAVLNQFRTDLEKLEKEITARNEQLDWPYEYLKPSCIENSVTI

For `CCC(C)C(=O)c1c(O)c(C)c2oc3c(C)c(O)c(C(=O)C(C)CC)c(O)c3c2c1O` (stereo unspecified), the activity change, negative = inhibition is -25.9%.

The record behind these values is PubChem BioAssay AID2162 (National Center for Advancing Translational Sciences (NCATS), 2009).
